Data as given in PubChem BioAssay AID2391 (Southern Research Specialized Biocontainment Screening …, 2010).
Out of some 310,000 compounds screened, about 410 (0.13%) were called active. Inconclusive results (about 2%) are left out. The rule behind the calls is not given here. These entries were drawn from the full list. Measured potencies and affinities stand elsewhere.

Assay: RSV antiviral activity via CPE protection, HEp-2 cells, primary 10 µM value included (AID 2391)
Settings: RSV-induced CPE inhibition, at 10 µM, hits give high values

CPE inhibition, inactive:
CCOc1ccc(C2c3[nH]c4ccccc4c3CCN2Cc2cccn2-c2ncccn2)cc1 (centres undefined) 43.1%
Fc1ccccc1C1c2[nH]c3ccccc3c2CCN1Cc1cccn1-c1ncccn1 (centres undefined) 16.6%
CC(C)(C)c1ccc(-c2nc(C#N)c(NCc3cccnc3)o2)cc1 0.34%
COc1ccc(C(C)(C)C)cc1NC(=O)c1ccc[n+]([O-])c1 0.85%
O=C(NCc1ccccc1)c1ccc[n+]([O-])c1 0.02%
CC(=O)C1=C(O)C(=O)N(c2nccs2)C1c1ccc(F)cc1 (centres undefined) 1.72%
O=c1/c(=C\c2ccc(F)cc2)sc2n1CCCN=2 0.07%
Cc1cccnc1Nc1nc(-c2ccc(F)cc2)cs1 14.5%
CCCCN(CC)C(=O)c1cc2cc3ccc(OC)cc3nc2o1 20.6%
CCCCN(C)C(=O)c1cc2cc3ccc(OC)cc3nc2o1 12.1%
Cc1ccc2cc3cc(C(=O)N4CCCCCC4)oc3nc2c1 58.9%
Cc1ccc2cc3cc(C(=O)NC4CCCCC4)oc3nc2c1 4.34%
COc1ccc2cc3cc(C(=O)N4CCCCCC4)oc3nc2c1 5.67%
COc1ccc2cc3cc(C(=O)N4CCCC(C)C4)oc3nc2c1 (centres undefined) -0.12%
COc1ccc(/C=N/N=C2/NC(=O)C(CC(=O)O)S2)cc1OCc1ccc(Cl)cc1Cl (centres undefined) 1.42%
CCOc1cc(/C=N/N=C2/NC(=O)C(CC(=O)O)S2)ccc1OCc1ccc(Cl)cc1 (centres undefined) 2%
CC(C)NC(=O)CCNC(=O)c1ccc(F)cc1 0.45%
CCCCCCC(C)n1[nH]c(=O)c2c(C)cc(C)nc21 (centres undefined) 6.56%
COCCCNC(=O)c1cc(-c2cccnc2)nc2ccccc12 1.57%
COc1cccc(-c2cc(C(=O)Nc3ccncc3)c3ccccc3n2)c1 18.1%
O=C(NC1=NCCS1)c1cc(-c2cccnc2)nc2ccccc12 3.02%
O=C(NC1=NCCS1)c1cc(-c2ccc(F)cc2)nc2ccccc12 8.35%
COCCNC(=O)COC(=O)c1cc(-c2ccc(OC)cc2)nc2ccccc12 2.44%
O=C(Nc1ncccn1)c1cc(-c2cccc(Br)c2)nc2ccccc12 10.3%
Cc1ccc2nc(SCc3cn4cccnc4n3)[nH]c2c1 0.92%
CC(C(=O)Nc1cccc([N+](=O)[O-])c1)n1nnc2ccccc21 (centres undefined) -0.02%
CCC1Sc2ccc(S(=O)(=O)CCC(=O)Nc3c(Cl)cc(OC)cc3OC)cc2NC1=O (centres undefined) 12.2%
Cc1ccc(N2CCN(C(=O)NC3CCCCC3)CC2C)cc1 (centres undefined) 3.66%
COc1ccc(NC(=O)NCCCN2CCN(c3ccccc3F)CC2)cc1 -2.01%
CCOc1ccc(C(=O)CN2C(=O)NC3(CCCCCC3)C2=O)cc1 1.63%
COc1cc2c(cc1OC)C(C)N(C(=O)/C=C/c1cc(OC)c(OC)c(OC)c1)CC2 (centres undefined) 1.08%
COc1cc2c(cc1OC)C(C)N(C(C)=O)CC2 (centres undefined) -1.08%
COc1cc2c(cc1OC)C(C)N(C(=O)c1ccc(C)o1)CC2 (centres undefined) 3.08%
COc1cc2c(cc1OC)C(C)N(C(=O)c1ccc(Br)o1)CC2 (centres undefined) 4.76%
Cc1ccc(NC(=O)c2c(F)cccc2Cl)cc1S(=O)(=O)N1CCOCC1 2.31%
CCOc1ccc(NC(=O)CC2C(=O)N(c3ccccc3)C(=O)N2Cc2ccccn2)cc1 (centres undefined) 3.73%
CCOc1ccc(NC(=O)CC2C(=O)N(c3ccc(OC)cc3)C(=S)N2Cc2ccccn2)cc1 (centres undefined) -1.46%
COc1ccc(N2C(=O)C(CC(=O)Nc3ccccc3)N(Cc3ccccn3)C2=S)cc1 (centres undefined) 4.08%
CCOc1ccc(NC(=O)CC2C(=O)N(c3ccccc3)C(=S)N2Cc2ccccn2)cc1 (centres undefined) 7.95%
CCCCCc1cc(=O)oc2c(C(CCN3CCCCC3)c3ccc(OC)cc3)c(OC)cc(OC)c12 (centres undefined) -3.75%
C[C@@]12C(=O)N(c3ccc(F)cc3)C(=O)N1[C@@H]1c3ccccc3OC[C@@H]1[C@H]2c1ccccc1 6.7%
COc1cccc2c1c(NC(=O)Nc1ccc(F)cc1F)nn2C 1.98%
COc1cccc2c1c(NC(=O)c1cc(C)on1)nn2C 2.09%
CC(=O)Nc1ccc(NC(=O)C2CCC(N3C(=O)C4C5C=CC(C6CC56)C4C3=O)CC2)cc1 (centres undefined) 1.77%
CC(C(=O)N1CCCC1)N1CCN(S(=O)(=O)c2ccc(C(C)(C)C)cc2)CC1 (centres undefined) 0.2%
Cc1ccc(CSCC(=O)Nc2ccccc2F)cc1 0.6%
Cc1c(NC(=O)CSCc2ccccc2)cccc1C(=O)O -0.3%
O=C(CSc1nc2ccccc2s1)N/N=C/c1ccco1 0.58%
Cn1cccc1Cc1nnc(SCC(=O)Nc2ccc3c(c2)OCCO3)n1-c1ccc(F)cc1 0.23%
Cc1ccc(C(=O)N[C@H](C(=O)OCC(=O)Nc2cccc(S(N)(=O)=O)c2)C(C)C)cc1 -0.34%
O=C(NC1CCCCC1)c1ccc(N2CCCC2=O)cc1 2.08%
Cn1ncc(Br)c1C(=O)N1CCOCC1 3.84%
CC1CCN(C(=O)COc2ccccc2F)CC1 4.04%
COC(=O)c1cc(S(=O)(=O)N2CCC(C)CC2)ccc1F 0.31%
O=C(CNC(=O)c1ccccc1F)NCCOc1ccccc1Cl 0.24%
O=C(NCCOc1ccccc1Cl)C(=O)NCCOc1ccccc1Cl 3.63%
CCN1C(=O)[C@H]2[C@@H](c3ccc(C)cc3)N3C(=O)N(c4cccc(Cl)c4)C(=O)[C@@]3(CC(C)C)[C@H]2C1=O 3.11%
N#Cc1ccc(CSc2nnc(-c3cccnc3)n2-c2ccccc2)cc1 0.49%
Cc1ccc2c(C)c(C(=O)N3CCN(Cc4ccccn4)CC3)oc2c1C 1.72%
Cc1ccc2c(C)c(C(=O)N3CCN(c4cnccn4)CC3)oc2c1C 16.7%
CC(C)N(CCO)Cc1nc(C(c2ccccc2)c2ccccc2)no1 -0.29%
Cc1c(C(=O)NCC2CCCO2)oc2ccc(Br)cc12 (centres undefined) 3.18%
O=C(NCc1ccccc1)c1ccc(NC(=O)C2CCCO2)cc1 (centres undefined) 0.29%
Cc1ccc(-n2c(SCC(=O)N3CC(=O)Nc4ccccc43)nc3ccccc3c2=O)cc1 3.64%
O=C1CN(C(=O)CSc2nc3ccccc3c(=O)n2Cc2ccc(F)cc2)c2ccccc2N1 16.3%
O=C(COC(=O)CNC(=O)c1ccc(Cl)cc1)NC1CCCCCC1 -0.18%
CCOCCCNC(=O)C1CCCN1C(=O)NC1CCCCC1 (centres undefined) 1.83%
CCOC(=O)N/N=C(\C)c1cccs1 -0.75%
Nc1ccc(-c2nc3ccccc3[nH]2)cc1 -0.76%
Nc1ccc(-c2nc3ccccc3o2)cc1 2.51%
Cc1ccc(S(=O)(=O)Nc2ccc3nc(-c4cccn4C)[nH]c3c2)cc1 2.21%
O=C(Nc1ccc(S(=O)(=O)Nc2nccs2)cc1)C1CCCCC1 1.14%
O=C(NC(=S)Nc1ccc(S(=O)(=O)Nc2nccs2)cc1)C1CC1 -0.1%
O=C(c1cccc(N2C(=O)C3C4C=CC(C4)C3C2=O)c1)N1CCN(c2ccccc2)CC1 (centres undefined) 3.62%
O=C(c1cccc(N2C(=O)C3C4C=CC(C4)C3C2=O)c1)N1CCN(c2ccccc2F)CC1 (centres undefined) 1.69%
Cc1ccc(S(=O)(=O)NCCC(=O)NCC(c2ccc(F)cc2)N2CCOCC2)cc1 (centres undefined) -0.75%
COc1ccc(CNC(=S)Nc2cccc(OC)c2)cc1 0.93%
CCOc1cc(S(=O)(=O)N(CC)CC)ccc1Br 0.38%
COc1ccccc1CNC(=O)CN(C)S(=O)(=O)c1ccc(Br)s1 3.3%
